# Compound activity from PubChem.
# IL1B secr inh – qHTS for Inhibitors of Inflammasome Signaling: IL-1-beta AlphaLISA Primary Screen. 4.7% of 360,000 active. THP-1 LPS/ATP IL-1B secretion, AlphaLISA, 16 h; hits give low values. activity change, % at 57.5 µM; in the data active = activity change below about -50%; inconclusive = mostly about -30% to -49%
#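 THP-1 cells pretreated 1 hr with compounds (up to 57.5 uM final), then stimulated with LPS (250 ng/mL final) plus ATP (1.25 mM final); secreted IL-1B measured by AlphaLISA after 16 hr, decreased signal indicating inhibition.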
# ELG1 repair inh – qHTS screen for small molecules that inhibit ELG1-dependent DNA repair in human embryonic kidney (HEK293T) cells expressing luciferase-tagged ELG1; HEK293T ELG1-luciferase reporter, luminescence, 16 h; DNA damage induced by 5-fluorouridine; Potency, µM (titrated, usually from 46.1 µM), most hits filed as inhibitors; 2.3% of 330,000 active; note: nearly all actives have a fitted effect of over 55% in size
#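 DMSO vehicle served as the neutral condition. Each well held 2,000 cells given 5-fluorouridine plus compound; after 16 hr at 37 °C/5% CO2, ONE-Glo was added and luciferase measured 30 min later.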
# Giardia kill – Small Molecules that selectively kill Giardia lamblia: qHTS. Giardia lamblia trophozoite viability. 0.15% of 340,000 active. activity change, % at 7.66 µM, hits read low. AID 540267, 2011; in the data active = activity change below about -80%; inconclusive = between about -30% and that limit;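 note: parasites exposed to compound for two days anaerobically before the ATP read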
#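 Viability, read as ATP luminescence: trophozoites at 100 cells/well, compound added, 48 hrs anaerobic at 37 deg C, then 15-30 min room-temperature development before reading.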
# TDP1 inh – qHTS Assay for Inhibitors of Tyrosyl-DNA Phosphodiesterase (TDP1). recombinant TDP1, AlphaScreen DNA substrate cleavage. Potency, µM (highest dose often 130 µM), hits mostly inhibitors. 0.28% of 350,000 active; note: nearly all actives have a fitted effect of over 40% in size
# Target sequence (Q9NUW8 whole entry, looked up): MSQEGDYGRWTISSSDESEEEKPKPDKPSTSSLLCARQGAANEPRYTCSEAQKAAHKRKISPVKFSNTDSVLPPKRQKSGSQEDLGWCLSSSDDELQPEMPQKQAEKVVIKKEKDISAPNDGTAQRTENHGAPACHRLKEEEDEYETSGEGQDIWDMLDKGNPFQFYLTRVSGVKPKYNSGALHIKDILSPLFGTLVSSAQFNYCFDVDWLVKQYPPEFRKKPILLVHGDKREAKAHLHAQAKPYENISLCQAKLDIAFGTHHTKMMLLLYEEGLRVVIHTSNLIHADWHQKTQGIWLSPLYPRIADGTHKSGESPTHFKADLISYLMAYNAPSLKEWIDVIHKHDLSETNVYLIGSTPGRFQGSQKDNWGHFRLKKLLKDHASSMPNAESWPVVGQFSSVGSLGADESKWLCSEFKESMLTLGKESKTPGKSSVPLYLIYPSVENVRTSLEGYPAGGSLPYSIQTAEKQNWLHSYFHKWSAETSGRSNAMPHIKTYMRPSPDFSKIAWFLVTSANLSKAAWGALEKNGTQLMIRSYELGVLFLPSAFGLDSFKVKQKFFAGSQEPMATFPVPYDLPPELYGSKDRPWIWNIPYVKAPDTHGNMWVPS
#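 Signal: AlphaScreen proximity between streptavidin donor and anti-FITC acceptor beads on intact substrate. Reaction: Tdp1 1 nM, substrate 15 nM final, 5 min RT after 15 min compound preincubation.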
# TDP1 cell CPT – qHTS for Inhibitors of human tyrosyl-DNA phosphodiesterase 1 (TDP1): qHTS in cells in presence of CPT. 12% of 420,000 active. chicken DT40 Tdp1-/-;hTDP1 cells + 20 nM CPT, ATP luminescence, 48 h. AID 686979, 2013. Potency, µM (series often up to 46.2 µM), actives largely listed as inhibitors; note: nearly all actives have a fitted effect of over 55% in size
#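 Cell growth measured by CellTiter-Glo luminescence after a minimum 48 h, 37 C compound exposure with 20 nM CPT in Tdp1-knockout DT40 cells stably expressing hTDP1, seeded 400/well; qHTS titration format.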
# TDP1 cell noCPT – qHTS for Inhibitors of human tyrosyl-DNA phosphodiesterase 1 (TDP1): qHTS in cells in absence of CPT. DT40 Tdp1-/- hTDP1 cells, no CPT, ATP luminescence, 48 h. Potency, µM (top dose mostly 46.2 µM), usual class: inhibitors. 15% of 420,000 active. AID 686978, 2013; note: nearly all actives have a fitted effect of over 55% in size
#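 Compound effects on proliferation are scored in DT40 Tdp1-/-;hTDP1 cells in the absence of CPT. ATP levels (CellTiter-Glo luminescence) are recorded after a ≥48 hr, 37 °C incubation.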
# Hits are given with their value; i = inactive; ? = inconclusive; nt = not tested or not shown; [ ] = dose if it differs, or a comment. Rows were chosen to be rich in hits. Some 19% of all compounds tested hit in one or more screens of this group. Unless noted, calls come from the whole dose curve; as a rule, active = well fitted curve in the direction sought with a large enough effect; inconclusive = small, poorly fitted or top-dose-only effect, or another doubt; inactive = no such curve, though single readings can be large; an effect the other way counts as inactive or inconclusive.
SMILES,IL1B secr inh,ELG1 repair inh,Giardia kill,TDP1 inh,TDP1 cell CPT,TDP1 cell noCPT
CN(C)S(=O)(=O)c1ccc(C(=O)Nc2ccnn2C2CCCCC2)cc1,i,26µM,i,i,?,16µM
CCn1cc(C(=O)NC2CCCCC2C)c(=O)c2ccc(C)nc21 (stereo not given),i,nt,i,i,?,11.2µM
COc1ccccc1OCCC(=O)OCC(=O)c1c(N)n(C)c(=O)n(C)c1=O,i,i,i,i,i,i
CC(=O)Nc1ccc(NC(=O)C2CCCN(C(=O)c3ccc(Cl)cc3)C2)cc1 (stereo not given),i,i,i,i,i,i
CN(C)/C=C/C1=CC(=O)CC(C)(C)C1,?,i,i,i,i,i
Cn1cnc2c(ncn2[C@@H]2O[C@H](CO)[C@@H](O)[C@H]2O)c1=N,nt,nt,nt,i,i,i
CC(C)c1ccc(/C=C(\C#N)c2nc(-c3ccc(O)cc3)cs2)cc1,nt,nt,nt,i[12.3 µM],3.26µM,2.59µM
CCNc1nn2ccccc2c1/C=C(\C#N)C(=O)OCC,i,i,i,i,?,16µM
O=C(Cc1cccc2ccccc12)NN=Cc1ccc2c(c1)CCC2,i,nt,nt,nt,?,21µM
CCOC(=O)c1[nH]c2ccc(F)cc2c1NC(=O)CN1CCN(C/C=C/c2ccccc2)CC1,-79,?,i,i,?,?
COc1ccc(S(=O)(=O)c2c(O)c3ccc(C(=O)NCc4ccc(F)cc4)cc3[nH]c2=O)cc1,nt,nt,nt,i,i,i
O=c1c2ccccc2nc2n1C(CSCc1ccc(Cl)cc1)CS2 (stereo not given),i,i,i,i,10µM,16µM
COc1ccc(OC)c(CN2CCN(C(=O)c3cc(S(=O)(=O)Nc4ccccc4OC)ccc3C)CC2)c1,i,23µM,i,i,?,?
O=[N+]([O-])c1ccc(NN=CC2CCCCCC2)c([N+](=O)[O-])c1,i,nt,nt,nt,14.6µM,13µM
O=C(Nc1cccc(Cl)c1Cl)c1csc([C@@H]2O[C@H](CO)[C@@H](O)[C@H]2O)n1,i,nt,nt,nt,23µM,?
CCN(CC)c1ccc(/C=N/N2C(C)CCCC2C)c(O)c1 (stereo not given),i,i,i,i,?,?
COc1cc(=O)n2c(c1C(=O)NC(C)c1ccco1)CCN(C(=O)c1ccc(F)cc1Cl)CC2 (stereo not given),nt,nt,nt,nt,i,i
CN(C)c1ccc(/C=C/c2ccnc3ccccc23)cc1,nt,nt,nt,nt,?,15.8µM
COc1ccc(C(=O)N2CCC3(CCCN(C)C3)CC2)cc1,nt,nt,nt,nt,i,i
COC(=O)c1c(NC(=O)Cc2ccccc2)sc2c1CCN(C(C)C)C2,?,i,i,nt,?,?
CCOc1ccc(Cl)cc1-c1cc(C(=O)Nc2ccc(C(C)C)cc2)[nH]n1,i,nt,nt,nt,?,16.4µM
CC(C)(C)OC(=O)NC(Cc1ccccc1)C(=O)NC1COC2CC(n3ccc(=O)[nH]c3=O)OC12 (stereo not given),nt,nt,i,i,nt,nt
Cc1cc(C)c(Cn2c(=O)[nH][nH]c2=O)cc1Cn1c(=O)[nH][nH]c1=O,i,nt,nt,nt,i,i
CCOc1ccc(Cl)cc1-c1cc(C(=O)NC(C)C)[nH]n1,i,nt,nt,nt,?,?
O=C(Nc1nc(-c2ccccc2)cs1)c1cccc([N+](=O)[O-])c1,-79,i,i,i,?,?
SMILES,IL1B secr inh,ELG1 repair inh,Giardia kill,TDP1 inh,TDP1 cell CPT,TDP1 cell noCPT
COC(=O)c1sccc1NC(=O)CN(C)NS(=O)(=O)c1ccc([N+](=O)[O-])cc1,i,i,i,i,?,?
O=C(Nc1ccc(OCC(F)(F)C(F)F)cc1)c1ccncc1,i,?,i,i,?,?
COc1ccc(NC(=S)NNc2ccc([N+](=O)[O-])cc2S(=O)(=O)Nc2ccc(C)cc2C)cc1,-84,?,i,i,i,?
O=C(COc1nsnc1N1CCOCC1)Nc1ccc(Cl)cc1,i,i,i,i,?,15µM
COC(=O)c1c(C)oc2ccc(N(C(=O)Oc3ccccc3)S(=O)(=O)c3ccc(C(C)(C)C)cc3)cc12,nt,nt,nt,i[12.3 µM],3.66µM,1.46µM
CC(=O)NCCCS(=O)(=O)O,nt,nt,nt,nt,i,i
CCN(CC)C(=O)CSc1nnc(-c2cc3ccccc3cc2O)n1CC,i,?,i,i,0.92µM,9.2µM
CCOc1ccc(CCNC(=O)COC(=O)/C=C/c2ccc(OCC#N)c(OC)c2)cc1OCC,i,i,i,i,i,i
Cc1ccc(S(=O)(=O)N2CCN(C(=O)c3cc(-c4ccc(Br)cc4)n[nH]3)CC2)c(C)c1,nt,nt,nt,i,16µM,12µM
Cc1cc2ccccc2n1-c1ccc(C(=O)N2CCC(C(=O)NCc3ccc(F)cc3)CC2)s1,nt,nt,nt,i,21µM,16µM
CN(C)Cc1ccccc1-c1ccc2ncnc(NCc3ccccc3)c2c1,nt,nt,nt,i,?,i
COC(=O)CNC(=O)CSc1nnc(C)c(=O)[nH]1,i,i,i,i,i,i
Cc1cc(C(F)(F)F)n(-c2nc(C(=O)N/N=C/c3ccc(F)cc3)cs2)n1,i,i,i,i,16.4µM,?
Cc1c(C(=O)OC2CCCCCC2)[nH]c2c1C(=O)CC(c1ccccc1)C2 (stereo not given),nt,nt,nt,i,3.3µM,3.7µM
Cn1nc(C(C)(C)C)cc1C(=O)NCc1cc(F)cc2c1OCOC2,i,2.59µM,i,i,9.2µM,3.66µM
COc1cccc(NC2c3ccccc3C(=O)N2Cc2ccco2)c1 (stereo not given),i,i,?,i,20.6µM,23.1µM
Cc1ccc(CSc2ncc(Cl)c(C(=O)Oc3ccccc3F)n2)cc1,nt,nt,nt,i,i,i
C=CCNc1nc2c(c(=O)n(C)c(=O)n2C)n1CC(=C)C,i,i,i,i,?,?
COc1ccc(-c2cc(C(F)(F)F)nc(SCC(=O)Nc3ccc(C(C)=O)cc3)n2)cc1,nt,nt,nt,i,21µM,?
CCc1ccc2[nH]c(=O)c(CN(Cc3cccs3)Cc3nnnn3Cc3ccccc3)cc2c1,nt,nt,i,i,?,12.6µM
CSc1ccc(N=Nc2c(C)[nH]n(C)c2=O)cc1,nt,i,i,i,i,?
CCCCCCn1c(SCC(=O)Nc2cc(C)on2)nc2ccccc2c1=O,i,i,i,i,?,10µM
CCCNC(=O)CN1C(=O)c2cccnc2Sc2ccccc21,nt,nt,nt,i,i,i
